Compound activity: PubChem, National Center for Advancing Translational Sciences (NCATS)
Sampled rows, rich in hits. Any-hit rate of the full collection: about 1.1%.
LDHA inh: inhibitors of human lactate dehydrogenase A. purified LDHA, NADH/diaphorase-resazurin fluorescence; active compounds read low. AID 1347041. activity change, % (values are at about 110 or 230 µM). actives 0.15% (n = 480,000). P00338; in the data active = activity change below about -30%; inconclusive = mostly about -25% to -30%;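 also: plate controls were DMSO wells for no effect and wells without enzyme for full effect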
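Human LDH5 at 2 nM final in Tris HCl pH 7.4 with 0.06 mM NADH and 0.2 mM pyruvate, reacted 5 minutes at room temperature. Remaining NADH coupled via diaphorase/resazurin; resorufin fluorescence read at 0 and 20 minutes, normalized to enzyme-free and DMSO wells.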
TrxR1 substrate: rat thioredoxin reductase 1 substrate activity; O89049; purified TrxR1 substrate turnover, NADPH consumption readout; Potency, µM (doses to about 114 µM), without a hit: at the highest dose activity change, negative = substrate turnover; actives 0.01% (n = 390,000); AID 588456; also: potency is read from the fitted curve at half-maximal effect; nearly all actives have a fitted effect of over 50% in size
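Rat TrxR1, dispensed at 90 nM, was prereduced with 400 uM NADPH (final) for 5 min at ~22 deg C, then incubated with compound 15 min before 400 uM selenite. A first-read NADPH fluorescence drop versus no-compound background flagged substrates.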
GALK inh: blocks human galactokinase activity; Potency, µM (top dose mostly 57.5 µM), inactives show top-dose activity change, negative = inhibition, hits mostly inhibitors; actives 0.007% (n = 270,000); Purified GALK, Kinase-Glo residual ATP luminescence; also: potency is read from the fitted curve at half-maximal effect
Target sequence (P51570 whole entry, looked up): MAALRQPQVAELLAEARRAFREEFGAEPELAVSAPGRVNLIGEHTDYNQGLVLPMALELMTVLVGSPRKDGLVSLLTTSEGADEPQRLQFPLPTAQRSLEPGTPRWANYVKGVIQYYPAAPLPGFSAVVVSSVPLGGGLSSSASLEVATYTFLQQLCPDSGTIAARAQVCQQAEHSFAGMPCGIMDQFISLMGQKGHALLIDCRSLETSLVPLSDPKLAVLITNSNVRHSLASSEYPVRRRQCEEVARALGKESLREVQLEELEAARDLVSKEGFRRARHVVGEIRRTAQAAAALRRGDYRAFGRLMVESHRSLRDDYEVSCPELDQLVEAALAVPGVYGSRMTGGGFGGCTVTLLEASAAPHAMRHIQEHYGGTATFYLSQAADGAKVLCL
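Compounds were pin-transferred into ATP buffer (35 uM final), then GALK plus galactose (5 nM, 100 uM final) was added. After 1 h at room temperature, Kinase-Glo Plus was added and luminescence read after 10 min.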
PI4K2A block: blocks human PI4K2A kinase activity; Q9BTU6; purified PI4K2A, ADP-Glo luminescence, 1 h; active compounds read low; activity change, negative = inhibition, % at 76.9 µM; actives 0.13% (n = 420,000); in the data active = activity change below about -50%; inconclusive = mostly about -30% to -49%;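 also: -100% = wells without enzyme as full effect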
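In this quantitative HTS, ADP production by PI4K2A was quantified luminescently after 1 h at ambient temperature; 100 microM adenosine served as plate-quality control.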
rTrxR1 inhibitor: blocks rat thioredoxin reductase 1; Potency, µM (titrated, usually from 114 µM), without a hit: top-dose activity change, negative = inhibition, actives largely listed as inhibitors; recombinant rTrxR1, NADPH fluorescence consumption, selenite substrate; actives 1% (n = 390,000); also: potency is read from the fitted curve at half-maximal effect; nearly all actives have a fitted effect of over 65% in size
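Rat TrxR1 (90 nM in the dispensed reagent) was pre-reduced with 400 uM NADPH for 5 min at room temperature, then incubated with compound for 15 min. After 400 uM selenite was added, NADPH fluorescence (Ex 340/Em 450 nm) was followed for 8 min.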
Integrin act MD: integrin-mediated muscular dystrophy alleviation activation. alpha7betagal myoblasts, beta-gal FDG fluorescence, 48 h. Potency, µM (doses to about 38.3 µM), for inactives: top-dose activation, usual class: activators. actives 0.064% (n = 350,000);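 also: potency is read from the fitted curve at half-maximal effect; 100% = response of the positive control SU9516; nearly all actives have a fitted effect of over 60% in size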
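alpha7betagal+/- myoblasts (passage 13, 250/well) treated 48 h at 37C with compounds at 1:260 dilution of DMSO stock. Lysed, then beta-galactosidase activity read as FDG fluorescence (ex 480/em 540) after 30 min, with pre-read for autofluorescence.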
Starred values were filed as active, the others as inactive; u = inconclusive; x = no result shown; ! = not active in a repeat; [ ] = dose if it differs, or a comment. Unless noted, calls follow the shape of the dose curve; as a rule, active = well fitted curve in the direction sought with a large enough effect; inconclusive = small, poorly fitted or top-dose-only effect, or another doubt; inactive = no such curve, though single readings can be large; an effect the other way counts as inactive or inconclusive. Unless noted, % is scaled to controls: 0 for no effect and ±100 for the full control effect.

SMILES	LDHA inh	TrxR1 substrate	GALK inh	PI4K2A block	rTrxR1 inhibitor	Integrin act MD
CCN(CC)S(=O)(=O)c1ccc(NC(=O)COC(=O)c2nn(C)c(=O)c3ccccc23)cc1	11	x	x	x	x	x
Cc1[nH]c(=O)[nH]c(=O)c1Sc1ccccc1[N+](=O)[O-]	4	-3%	-4%	-3	3%	1%
COc1ccc(C2=CC3=C(Br)C(=O)C(C)(OC(=O)C4CCCC4)C(=O)C3=CO2)cc1 (stereo unspecified)	10	4%	-2%	u	u	-22%
CC1CCc2nc(NC(=O)Cc3n[nH]c(=O)c4ccccc34)sc2C1 (stereo unspecified)	-15	x	x	x	x	x
COC1=C(N)C(=O)c2nc(-c3nc(C(=O)O)c(C)c(-c4ccc(OC)c(OC)c4O)c3N)ccc2C1=O	10	-17%	8.9µM*	u	-4%	x
CCOCCCNC(=O)/C(C#N)=C/c1ccc(-c2ccc(S(=O)(=O)N3CCOCC3)cc2)o1	3	-4%	1%	-5	-24%	-10%
COc1ccccc1C=C1CCc2ccccc2C1=O	4	x	x	-63*	x	x
COc1cc(/C=C/[N+](=O)[O-])ccc1OCc1cccc(C(=O)O)c1	11	-12%	-3%	-51*	32µM*	0%
Cc1c(C(=O)Nc2cccc(Cl)c2)sc2ncnc(N(C)c3ccccc3)c12	10	x	x	x	x	x
O=C(CCN1CCCCC1)c1ccccc1	-4	10%[2.29 µM]	0%	-2	u	-43%
Cc1noc(/C=C\c2ccc(S(=O)(=O)N3CCc4ccccc43)cc2)c1NC(=O)C1CC1	11	x	x	x	x	x
O=C(O)c1ccccc1C(=O)c1ccc(-c2ccccc2)cc1	-6	-3%	-1%	3	19%	0%
CN1CCN(C2=C(Cl)C(=O)N(c3cccc(Cl)c3)C2=O)CC1	-7	-9%	-4%	-4	u	-9%
Cc1ccc(/C=C2\SC(=S)N(/N=C/c3cc([N+](=O)[O-])ccc3O)C2=O)o1	3	-14%	-12%	-18	22µM*	16%
CC1(C)Cc2c(C#N)c(OCC(=O)c3ccccc3)nc(-c3ccoc3)c2CO1	-4	-4%	-2%	2	50µM*	-6%
NS(=O)(=O)c1ccc(NC(=O)c2cc(-c3ccccc3O)n[nH]2)cc1	0	7%[57.1 µM]	3%	2	-6%[57.1 µM]	10µM*
CCN(C(=O)C(=O)c1c[nH]c2ccccc12)c1cccc(Cl)c1	4	x	x	x	x	x
CCn1c(C(=O)NCC(=O)NC2CC2)cc2ccccc21	10	x	x	x	x	x
Cc1ccc(NC2=C(Cl)C(=O)c3ccccc3C2=O)cc1	22	-6%	1%	-4	3.5µM*	-54%
O=C1C(O)=C(c2ccccc2)C(c2ccccc2F)N1c1ccc(F)cc1 (stereo unspecified)	-41*	x	x	x	x	x
O=C(COc1ccc(Cl)cc1)Nc1c(NC2CCCC2)c2ccccc2oc1=O	0	x	x	x	x	x
COc1ccc2nc(NC(=O)c3nc(S(=O)(=O)Cc4ccc(C)cc4)ncc3Cl)sc2c1	-2	-5%	x	-26	-7%	x
Cc1ccc(NC(=O)CC(=O)Nc2ccc(C)c(C)c2)cc1C	-7	3%	-1%	-3	17%	-13%
CC(C)N1C(=O)S/C(=C\c2ccc(-c3ccc(Cl)c(C(=O)O)c3)o2)C1=O	9	3%	4%	-9	-18%	-50%
COc1ccc(N2C(=O)CC(N3CCN(c4ccc(S(C)(=O)=O)cc4)CC3)C2=O)cc1 (stereo unspecified)	-18	9%	1%	4	16µM*	9%
SMILES	LDHA inh	TrxR1 substrate	GALK inh	PI4K2A block	rTrxR1 inhibitor	Integrin act MD
O=S(=O)(NCC(c1ccc2c(c1)OCO2)N1CCOCC1)c1ccc(Br)cc1 (stereo unspecified)	0	4%[57.1 µM]	x	-18	5%[57.1 µM]	u
CC1(C)CC(=O)C2=C(C1)NC1=C(C(=O)c3ccccc31)C2c1ccccc1 (stereo unspecified)	-3	-12%	1%	-1	40µM*	-13%
Cc1cc(OC(=O)c2ccco2)c(Sc2ccccc2[N+](=O)[O-])c(=O)o1	-106*	-4%[57.1 µM]	-6%	2	-5%[57.1 µM]	-4%
CN1CCN(C(c2ccc(C(F)(F)F)cc2)c2cc(Cl)c3cccnc3c2O)CC1 (stereo unspecified)	x	x	0%	x	x	x
COCCN1C=C(C(=O)OC)C(c2ccccc2Cl)C(C(=O)OC)=C1	-2	172%[57.1 µM]	5%	-6	76%[57.1 µM]	8.9µM*
O=C1CC(c2ccc(O)c(O)c2)Oc2cc(O)cc(O)c21 (stereo unspecified)	1	-4%	-1%	-4	-22%	-9%
Cc1cc(C)c2nc(-c3cccnc3)cc(C(=O)O)c2c1	-3	x	x	x	x	x
CC(=O)Nc1nc2n(n1)C(c1ccc(Cl)cc1)C=C(c1ccc(Cl)cc1)N2 (stereo unspecified)	-2	x	x	x	x	x
Cc1cccc(N(CC(=O)NCCSCc2ccco2)S(=O)(=O)c2ccccc2)c1	-3	2%	0%	-13	11µM*	-19%
O=C(CN(C1CCCCC1)S(=O)(=O)c1ccccc1)NCc1ccco1	2	7%	1%	1	28µM*	-4%
O=C(COC(=O)c1cc(S(=O)(=O)N2CCOCC2)ccc1F)Nc1cc([N+](=O)[O-])ccc1F	-8	0%	x	1	7%	-14%
CCCCNC(=O)c1sc2ncnc(N3CCc4ccccc4C3)c2c1C	2	25%	-2%	-5	2.8µM*	1%[7.66 µM]
O=C(OCn1ncc(Cl)c(Cl)c1=O)c1ccc(F)cc1	x	x	-6%	x	x	x
Cc1cc(NS(=O)(=O)c2ccc(NC(=S)NC(=O)c3ccc(C(C)(C)C)cc3)cc2)no1	-4	3%[0.457 µM]	x	-8	45µM*	-3%
NS(=O)(=O)c1ccc(NC(=O)c2nc(S(=O)(=O)Cc3ccccc3F)ncc2Cl)cc1	3	4%	x	x	3.5µM*	x
CC(=O)Nc1ccc2nc(-c3ccccc3)oc2c1	2	x	x	x	x	x
COc1ccc(C2Nc3cccc4cccc(c34)N2)cc1	2	6%	1%	-1	u	-14%
Brc1cccc[n+]1CCCCCC[n+]1ccccc1Br	-60*	7%	x	x	u	x
Cc1csc(N/N=C/c2ccc(O)c([N+](=O)[O-])c2)n1	-1	-23%	5%	-13	28µM*	-7%
COc1ccc(NC2C=CS(=O)(=O)C2)cc1 (stereo unspecified)	9	7%	5%	-6	16µM*	-35%
Cc1noc(C(C)N2CCN(c3oc(-c4ccco4)nc3C#N)CC2)n1 (stereo unspecified)	-3	x	x	x	x	x
Cc1nc(-c2ccc(S(=O)(=O)Nc3ccc(F)cc3C)cc2)co1	10	x	x	x	x	x
